Experimental data published in PubChem BioAssay (EPA / NIEHS).
Inconclusive results are not listed. Active and inactive are the calls of the source. The calls were made as follows: active = hit-call score of the fitted dose curve at least 0.9, where 1 is the maximum; inconclusive = response in the unintended direction; inactive = score below 0.9.

Assays:
[1] = ATG_M_06_XSP2: Attagene TRANS-FACTORIAL Multi-Species (XSP2) HepG2 Assay for M06 Transcription Factor (Internal Marker) (AID 2283811);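 also: internal background marker reporter mRNA measured by RT-PCR and capillary electrophoresis; hits are increases in signal above the DMSO baseline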
Outline: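 HepG2 cells transiently transfected with GAL4-UAS multi-reporter constructs, dosed 24 h with 3 nM 6-alpha-fluorotestosterone plus 1.5 nM norgestrel present to stimulate androgen receptor. Reporter mRNA quantified by RT-PCR, 6-FAM labelling, HpaI digestion and capillary electrophoresis; gain-of-signal fitted versus DMSO baseline.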

[2] = system: zebrafish Peroxisome Proliferator-activated Receptor gamma (PPARg), gene 557037; test: ATG_zfPPARg_XSP1: Attagene TRANS-FACTORIAL Multi-Species (XSP1) HepG2 Assay for zebrafish Peroxisome Proliferator-activated Receptor gamma (PPARg) (AID 2283801)
Outline: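 HepG2 cells transiently transfected with GAL4-UAS reporter units including a zebrafish PPARg–GAL4 chimera, dosed 24 h with 3 nM 6-alpha-fluorotestosterone present. Reporter mRNA quantified by RT-PCR, FAM labelling, HpaI digestion and capillary electrophoresis; induction versus DMSO.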

[3] = biological target: mouse Peroxisome Proliferator-activated Receptor gamma (PPARg), Pparg (gene 19016) (UniProt P37238); test: ATG_mPPARg_XSP1: Attagene TRANS-FACTORIAL Multi-Species (XSP1) HepG2 Assay for mouse Peroxisome Proliferator-activated Receptor gamma (PPARg) (AID 2283802)
Outline: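 HepG2 cells transiently transfected with GAL4-UAS reporter units driven by mouse PPARg–GAL4 chimera; 3 nM 6-alpha-fluorotestosterone present. After 24 h dosing, reporter mRNA quantified by RT-PCR, fluorescent labelling and capillary electrophoresis; gain of signal versus DMSO.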

[4] = biological target: Nuclear receptor subfamily 1 group I member 2 (Mus musculus) (UniProt O54915); test: ATG_mPXR_XSP1: Attagene TRANS-FACTORIAL Multi-Species (XSP1) HepG2 Assay for mouse Pregnane X Receptor (PXR) (AID 2283803)
Method: (§1) ATG_XSP1_multi-species_TRANS is a cell-based, multiplexed assay created by modifying the existing Attagene TRANS-FACTORIAL system to include a panel of nuclear receptors from some or all the following species: human (Homo sapiens), mouse (Mus musculus), frog (Xenopus laevis), zebrafish (Danio rerio), chicken (Gallus gallus), and turtle (Chrysemys picta). The ECOTOX-FACTORIAL format uses HepG2, a human liver cell line, with measurements taken at 24 hours after chemical dosing in a 24-well plate. Xsp1 included 3 nM 6-alpha-fluorotestosterone to partially stimulate the androgen receptor.ATG_mPXR_XSP1 is one of 29 assay components measured or calculated from the ATG_XSP1_multi-species_TRANS assay. It is designed to make measurements of mRNA induction, a form of inducible reporter, as detected with fluorescence intensity signals by Reverse transcription polymerase chain reaction (RT-PCR) and Capillary electrophoresis technology.The assay endpoint ATG_mPXR_XSP1 was analyzed in the positive analysis fitting direction relative to DMSO as the negative control and baseline of activity. […] Furthermore, this assay endpoint can be referred to as a primary readout, because this assay has produced multiple assay endpoints where this one serves a reporter gene function. […]

[5] = biological target: human Thyroid hormone Receptor alpha (TRa), THRA (gene 7067) (UniProt P10827); test: ATG_hTRa_XSP1: Attagene TRANS-FACTORIAL Multi-Species (XSP1) HepG2 Assay for human Thyroid hormone Receptor alpha (TRa) (AID 2283805)
Outline: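 HepG2 cells transiently transfected with GAL4-UAS reporter units expressing chimeric NR-Gal4 proteins, dosed 24 hours with 3 nM 6-alpha-fluorotestosterone present. Reporter mRNA measured by RT-PCR and capillary electrophoresis; gain of signal fitted versus DMSO.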

[6] = system: turtle Thyroid Hormone Receptor, alpha (TRa), gene 101949057; test: ATG_trTRa_XSP1: Attagene TRANS-FACTORIAL Multi-Species (XSP1) HepG2 Assay for turtle Thyroid Hormone Receptor, alpha (TRa) (AID 2283806)
Outline: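 HepG2 cells transiently transfected with GAL4-UAS reporter units and chimeric receptor-Gal4 constructs, with 3 nM 6-alpha-fluorotestosterone present. Reporter mRNA was quantified 24 h after dosing by RT-PCR, 6-FAM labelling and capillary electrophoresis; gain of signal versus DMSO.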

[7] = biological target: zebrafish Thyroid Hormone Receptor alpha (TRa), thraa (gene 30670) (UniProt Q98867); test: ATG_zfTRa_XSP1: Attagene TRANS-FACTORIAL Multi-Species (XSP1) HepG2 Assay for zebrafish Thyroid Hormone Receptor alpha (TRa) (AID 2283807)
Outline: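 HepG2 cells transiently transfected with GAL4-UAS reporter units including a zebrafish TRa–Gal4 chimera, dosed 24 h with 3 nM 6-alpha-fluorotestosterone present. Reporter mRNA quantified by RT-PCR and capillary electrophoresis; gain versus DMSO.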

[8] = biological target: human Thyroid hormone Receptor beta (TRb), THRB (gene 7068) (UniProt P10828); test: ATG_hTRb_XSP1: Attagene TRANS-FACTORIAL Multi-Species (XSP1) HepG2 Assay for human Thyroid hormone Receptor beta (TRb) (AID 2283808)
Method: as §1, with “receptor.ATG_hTRb_XSP1” for “receptor.ATG_mPXR_XSP1”, “ATG_hTRb_XSP1” for “ATG_mPXR_XSP1”

[9] = biological target: zebrafish Thyroid Hormone Receptor beta (TRb), thrb (gene 30607) (UniProt Q9PVE4); test: ATG_zfTRb_XSP1: Attagene TRANS-FACTORIAL Multi-Species (XSP1) HepG2 Assay for zebrafish Thyroid Hormone Receptor beta (TRb) (AID 2283809)
Outline: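 HepG2 cells transiently transfected with multiplexed GAL4-UAS reporter units expressing chimeric zebrafish TRb–Gal4. Dosed 24 h with 3 nM 6-alpha-fluorotestosterone present; reporter mRNA measured by RT-PCR, HpaI digestion and capillary electrophoresis; gain of signal versus DMSO.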

[10] = ATG_XTT_Cytotoxicity_XSP1: Cytotoxicity Assessment in the Attagene TRANS-FACTORIAL Multi-Species (XSP1) HepG2 Assay (AID 2283810)
Outline: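 XTT viability readout taken at 24 hours post-dosing in HepG2 liver cells co-treated with 3 nM 6-alpha-fluorotestosterone. Signal loss relative to DMSO controls reflects cytotoxicity.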

human Thyroid hormone Receptor alpha (TRa), THRA (gene 7067), sequence (P10827 whole entry, looked up, the tested form may be a part): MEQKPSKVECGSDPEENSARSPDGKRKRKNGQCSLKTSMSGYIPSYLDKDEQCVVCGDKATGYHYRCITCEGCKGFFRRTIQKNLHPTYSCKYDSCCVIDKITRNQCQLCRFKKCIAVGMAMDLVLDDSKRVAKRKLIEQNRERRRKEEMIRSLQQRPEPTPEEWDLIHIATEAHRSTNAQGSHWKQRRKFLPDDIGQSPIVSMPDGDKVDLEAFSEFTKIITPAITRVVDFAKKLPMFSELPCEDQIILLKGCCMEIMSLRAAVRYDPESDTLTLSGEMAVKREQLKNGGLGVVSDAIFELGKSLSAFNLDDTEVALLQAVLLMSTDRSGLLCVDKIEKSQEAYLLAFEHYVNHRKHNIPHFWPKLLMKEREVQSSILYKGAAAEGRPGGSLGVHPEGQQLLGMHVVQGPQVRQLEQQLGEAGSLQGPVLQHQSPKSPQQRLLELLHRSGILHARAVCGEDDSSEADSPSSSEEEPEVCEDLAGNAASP
zebrafish Thyroid Hormone Receptor alpha (TRa), thraa (gene 30670), sequence (Q98867 whole entry, looked up, the tested form may be a part): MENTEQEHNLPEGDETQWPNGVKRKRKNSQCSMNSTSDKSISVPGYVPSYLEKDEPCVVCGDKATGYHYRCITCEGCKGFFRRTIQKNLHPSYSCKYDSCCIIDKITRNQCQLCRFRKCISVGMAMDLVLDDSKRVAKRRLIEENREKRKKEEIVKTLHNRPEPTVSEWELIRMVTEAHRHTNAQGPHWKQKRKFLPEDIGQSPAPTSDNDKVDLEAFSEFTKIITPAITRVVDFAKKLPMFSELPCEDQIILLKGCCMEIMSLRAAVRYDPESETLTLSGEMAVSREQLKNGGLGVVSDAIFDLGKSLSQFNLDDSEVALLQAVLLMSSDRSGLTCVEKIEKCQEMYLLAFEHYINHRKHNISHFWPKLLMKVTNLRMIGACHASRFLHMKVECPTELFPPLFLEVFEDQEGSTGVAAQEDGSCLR
Nuclear receptor subfamily 1 group I member 2 (Mus musculus), sequence (O54915 whole entry, looked up): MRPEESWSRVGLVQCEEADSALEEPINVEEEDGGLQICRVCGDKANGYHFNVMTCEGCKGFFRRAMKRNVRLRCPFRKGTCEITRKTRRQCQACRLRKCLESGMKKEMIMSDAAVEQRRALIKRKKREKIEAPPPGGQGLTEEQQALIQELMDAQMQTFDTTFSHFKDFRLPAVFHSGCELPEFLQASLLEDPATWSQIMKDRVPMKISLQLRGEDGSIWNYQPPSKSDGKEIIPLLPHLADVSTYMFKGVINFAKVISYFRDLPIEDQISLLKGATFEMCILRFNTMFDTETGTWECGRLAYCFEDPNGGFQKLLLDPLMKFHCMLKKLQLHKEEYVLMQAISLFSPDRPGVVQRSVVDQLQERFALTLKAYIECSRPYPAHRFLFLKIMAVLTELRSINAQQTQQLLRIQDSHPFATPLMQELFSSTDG
zebrafish Thyroid Hormone Receptor beta (TRb), thrb (gene 30607), sequence (Q9PVE4 whole entry, looked up, the tested form may be a part): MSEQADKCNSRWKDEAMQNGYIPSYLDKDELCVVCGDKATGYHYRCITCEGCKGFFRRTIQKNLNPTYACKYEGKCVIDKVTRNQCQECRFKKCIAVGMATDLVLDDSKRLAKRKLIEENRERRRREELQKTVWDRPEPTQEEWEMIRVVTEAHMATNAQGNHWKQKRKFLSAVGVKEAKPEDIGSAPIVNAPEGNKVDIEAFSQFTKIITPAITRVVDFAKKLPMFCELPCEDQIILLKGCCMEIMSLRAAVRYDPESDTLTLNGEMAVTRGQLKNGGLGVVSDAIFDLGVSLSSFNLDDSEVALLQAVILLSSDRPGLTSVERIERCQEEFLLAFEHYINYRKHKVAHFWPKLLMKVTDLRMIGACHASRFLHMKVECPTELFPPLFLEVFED
mouse Peroxisome Proliferator-activated Receptor gamma (PPARg), Pparg (gene 19016), sequence (P37238 whole entry, looked up, the tested form may be a part): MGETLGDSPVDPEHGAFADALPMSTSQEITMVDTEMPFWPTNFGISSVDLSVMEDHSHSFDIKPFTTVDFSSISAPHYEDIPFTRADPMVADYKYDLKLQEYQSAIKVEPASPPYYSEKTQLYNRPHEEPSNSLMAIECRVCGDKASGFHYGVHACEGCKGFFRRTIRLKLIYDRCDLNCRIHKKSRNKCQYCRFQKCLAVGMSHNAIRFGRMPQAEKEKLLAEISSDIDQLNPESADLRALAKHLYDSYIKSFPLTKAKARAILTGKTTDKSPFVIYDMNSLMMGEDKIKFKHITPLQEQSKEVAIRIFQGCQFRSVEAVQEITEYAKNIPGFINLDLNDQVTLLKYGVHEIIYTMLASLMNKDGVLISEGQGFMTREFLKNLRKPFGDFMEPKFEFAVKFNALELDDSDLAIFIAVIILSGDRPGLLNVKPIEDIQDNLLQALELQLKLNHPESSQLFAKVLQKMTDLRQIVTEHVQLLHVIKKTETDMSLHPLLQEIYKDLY
human Thyroid hormone Receptor beta (TRb), THRB (gene 7068), sequence (P10828 whole entry, looked up): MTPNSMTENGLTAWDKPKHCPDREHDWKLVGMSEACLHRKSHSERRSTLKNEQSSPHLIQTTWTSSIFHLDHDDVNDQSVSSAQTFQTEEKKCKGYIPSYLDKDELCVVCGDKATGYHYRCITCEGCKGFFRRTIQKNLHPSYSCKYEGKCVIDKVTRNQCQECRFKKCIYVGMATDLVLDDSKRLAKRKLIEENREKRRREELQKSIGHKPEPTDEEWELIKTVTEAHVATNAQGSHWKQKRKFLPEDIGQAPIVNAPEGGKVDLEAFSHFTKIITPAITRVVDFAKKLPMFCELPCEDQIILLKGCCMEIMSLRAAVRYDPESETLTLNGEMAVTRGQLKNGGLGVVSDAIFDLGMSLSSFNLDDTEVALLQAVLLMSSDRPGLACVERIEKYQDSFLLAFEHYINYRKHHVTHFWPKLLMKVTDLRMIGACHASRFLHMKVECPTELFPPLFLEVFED

Compound | outcome [1] | AC50 [2] | AC50 [3] | AC50 [4] | outcome [5] | outcome [6] | outcome [7] | outcome [8] | outcome [9] | outcome [10]
Oc1ccc2c(c1)-c1ccccc1C2 | inactive |  |  |  |  |  |  |  |  | 
O=P(OC(CCl)CCl)(OC(CCl)CCl)OC(CCl)CCl | inactive | 78.6 µM (active) | 25.8 µM (active) | 0.447 µM (active) | inactive | inactive | inactive | inactive | inactive | inactive
